D1 potentiator = human D1 dopamine receptor positive modulation; P21728; HEK293 TREx D1 cells, calcium flux, dopamine EC20 potentiation; potentiation, % at 10 µM; actives 0.036% (n = 360,000); in the data active = potentiation above about 30%; note: 0% is about no effect
TRHR enhancer = TRH receptor (human) allosteric enhancement | actives 0.66% (n = 360,000) | P34981 | TRHR cells, fluo-8 calcium fluorescence, EC20 TRH enhancement | enhancement, % at 2 µM; in the data active = enhancement above about 30%; note: 0% is about no effect
Target sequence (P34981 whole entry, looked up): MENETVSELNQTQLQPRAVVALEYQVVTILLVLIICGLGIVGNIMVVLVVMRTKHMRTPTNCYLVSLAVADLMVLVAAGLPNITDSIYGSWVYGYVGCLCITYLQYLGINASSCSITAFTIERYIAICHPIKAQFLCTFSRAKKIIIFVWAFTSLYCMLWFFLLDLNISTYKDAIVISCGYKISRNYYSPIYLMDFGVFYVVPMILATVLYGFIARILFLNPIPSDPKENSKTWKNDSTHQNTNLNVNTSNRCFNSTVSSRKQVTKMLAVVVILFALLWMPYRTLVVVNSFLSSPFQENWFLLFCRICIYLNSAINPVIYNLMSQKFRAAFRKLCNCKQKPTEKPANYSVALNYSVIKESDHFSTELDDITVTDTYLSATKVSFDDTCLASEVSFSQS
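Enhancer read-out: after compound pinning and an initial kinetic agonist-mode read, an EC20 of TRH (10 nM final) was injected and fluo-8 calcium signal (Ex 480/Em 530) followed at 1 s/cycle for 100 cycles in TRHR-expressing cells.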
D1 antag = antagonists of human D1 dopamine receptor. P21728. HEK293 TREx D1 cells, calcium flux, dopamine EC80; active compounds read low. activity change, negative = inhibition, % at 10 µM. actives 3.2% (n = 360,000). AID 504652; in the data active = activity change below about -30%; note: % is set by controls: 0 for no effect and ±100 for the full control effect
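Compound effects on dopamine-evoked calcium signalling were measured in tetracycline-induced HEK293 Trex D1 cells. Dopamine at EC80 followed a 180 s compound pre-read, and fluorescence was tracked kinetically for 180 s more.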
GRP78 ERSR act = induces the endoplasmic reticulum stress response in human glioma cells | actives 0.02% (n = 420,000) | U87-MG GRP78 promoter luciferase reporter, 16 h | Potency, µM, for inactives: at the highest dose activation, usual class: activators; active = well fitted activation curve with a large enough effect; note: potency is the fitted concentration of half-maximal effect; series mostly up to about 76 µM; % of control where 0% means no effect; nearly all actives have a fitted effect of over 35% in size
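ERSR induction read as luciferase luminescence (Bright-Glo, 10 min at room temperature) in stably transfected human U87-MG glioma cells exposed to compounds for 16 h, using GRP78 as sensor.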
TRHR ag = activates the human TRH receptor. TRHR cells, calcium flux fluo-8, FDSS agonist mode. activation, % at 2 µM. actives 0.18% (n = 360,000). AID 493084; note: 0% is about no effect
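TRHR-expressing cells loaded with fluo-8 calcium dye; 23 nL library compound pin-transferred, kinetic FDSS fluorescence (Ex 480/Em 530) recorded about 180 s for agonist-induced calcium release, before a 10 nM TRH EC20 addition for potentiator mode.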
D1 agonist = activates the human D1 dopamine receptor. actives 1% (n = 360,000). P21728. activation, % at 2 µM. HEK293 T-REx D1 cells, calcium flux, agonist mode; note: 0% is about no effect
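Agonism was scored from calcium flux recorded over 180 s (1 read/s) after pintool compound addition, following a 10-cycle baseline. Cells were inducible force-coupled HEK293 TREx D1, plated overnight at 30 C and loaded with no-wash calcium dye.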
Starred values were filed as active, the others as inactive; . = not tested or not shown. Sampled rows, rich in hits. Any-hit rate of the full collection: about 4%. Cut-off read from the data, not from the text of the source, unless noted: active = activation above about 30%; inactive = the rest.

SMILES	D1 potentiator	TRHR enhancer	D1 antag	GRP78 ERSR act	TRHR ag	D1 agonist
CN(CC(=O)NCc1cccs1)S(=O)(=O)c1cccc2cccnc12	.	-5	7	-3%	0	1
COc1ccc(NC(=O)C2=CC(c3ccc(OC)cc3)=NS(=O)(=O)N2C)cc1	1	1	-1	4%	0	6
CCN1CCN(Cc2ccc(NC(=O)c3ccc(C)c(/C=C/c4cnc(Nc5cc(N6CCNCC6)nc(C)n5)cn4)c3)cc2C(F)(F)F)CC1	-5	2	4	-12%	2	7
COC(=O)c1ccc(Cn2nnc3ccccc32)cc1	-3	10	-5	-8%	0	10
CN(C)CCNC(=O)c1sc2nc(-c3ccccc3)cc(C(F)(F)F)c2c1N	-4	4	3	-6%	12	37*
COC(=O)c1cn(C(=O)c2ccc(OC)c(OC)c2)c2ccccc12	0	2	-47*	1%	0	3
CC(C)NC(=O)C1CCN(C2CCN(C(=O)Cc3ccc4c(c3)OCO4)CC2)CC1	-4	-1	-33*	-3%	0	0
C=CCN1C(=CCO)[C@H]2C[C@H]3[C@@H]1CC[C@@]31c3ccccc3N3C=C4[C@@H]5N(/C=C/2[C@H]31)c1ccccc1[C@]51CC[C@H]2[C@H]1C[C@@H]4/C(=C/CO)N2CC=C	.	.	.	-3%	.	.
OC(CNC1CCCCCC1)COc1cccc2ccccc12 (configuration not stated)	0	5	-15	-8%	1	45*
COC(=O)CC1COc2ccccc2N1C(=O)c1cccc(Cl)c1 (configuration not stated)	0	-2	6	2%	0	3
COC(=O)c1ccc(NC(=O)Cc2ccc(F)cc2)cc1	-4	-9	-30*	-3%	1	0
CCc1ccccc1Nc1ncnc2ccccc12	-8	4	-60*	-4%	0	7
N/C(Cc1nc(-c2ccc(Br)cc2)cs1)=N\O	7	5	-47*	3%	0	2
CN(C)CCCN(Cc1ccccc1)C(=S)Nc1ccc(F)c(Cl)c1	-1	1	-34*	-5%	1	35*
O=C1S/C(=C\c2ccc(N3CCOCC3)o2)C(=O)N1c1ccccc1	7	9	26	-8%	63*	159*
CCc1ccc(NC(=O)NNC(=O)CCc2ccccc2)cc1	-5	1	-61*	-3%	0	1
Cc1cc(C)nc(/N=C(\N)Nc2ccc(CC(=O)OC(C)C)cc2)n1	3	-8	-50*	2%	13	24
Cc1cc(S(=O)(=O)NC2CCCCC2)ccc1-n1cnnn1	-5	-8	-30*	-4%	2	10
CC1Oc2ccccc2N(CC(=O)NCCN2CCOCC2)C1=O (configuration not stated)	-11	1	-67*	-4%	1	3
Cc1ccc(-c2onc(C)c2C)cc1S(=O)(=O)Nc1cccc(Cl)c1C	-6	1	-39*	-4%	0	2
CCCCOc1ccc(C(=O)Nc2ccc(N3CCN(C)CC3)cc2)cc1	-16	1	-73*	-4%	-1	11
Cn1c(-c2ccc(F)cc2)cnc1NCc1cc2c(cc1[N+](=O)[O-])OCO2	-5	-2	-77*	-5%	0	24
O=C(Oc1ccc(C(=S)N2CCOCC2)cc1)c1ccc([N+](=O)[O-])cc1[N+](=O)[O-]	-5	0	-2	-2%	1	-1
O=C(CO/N=C/c1ccc(OC(F)F)cc1)NCc1cccs1	-7	8	-1	-2%	0	5
COc1cc(/C=C/C(=O)OCC(=O)NCCCc2ccccc2)cc(OC)c1OC	.	.	.	-3%	.	.
SMILES	D1 potentiator	TRHR enhancer	D1 antag	GRP78 ERSR act	TRHR ag	D1 agonist
COc1ccc2[nH]c(=O)c(CN(C(C)=O)C3CCCCC3)cc2c1	-1	6	0	2%	0	1
CNNC(=S)Nc1cccc(C(F)(F)F)c1	-1	-1	3	5%	0	0
C[C@]12CCC(O)CC1CCC1C2CC[C@]2(C)C(c3cc(C(F)(F)F)n[nH]3)CCC12 (some centres not stated)	-7	-11	-5	-3%	2	43*
Cc1ccccc1OCC(O)Cn1c2ccccc2c2ccccc21 (configuration not stated)	-5	9	-2	1%	0	4
Cc1cc(N2CCN(S(=O)(=O)c3ccccc3)CC2)c2ccccc2n1	-3	-4	-35*	-2%	0	11
CCC(C)c1ccccc1OCCCN(C)Cc1ccccc1 (configuration not stated)	-6	2	-23	-7%	0	4
COCCn1c(Sc2ccc(C)cc2)nc2c1c(=O)[nH]c(=O)n2C	-2	2	-19	-6%	-1	3
COc1ccccc1C(=O)Nc1cc2c(cc1C(=O)O)OCCCO2	-3	2	11	1%	0	2
Cc1noc(C)c1C(=O)Nc1nc(-c2cc(F)ccc2F)cs1	-3	1	-32*	4%	0	2
COc1ccc(F)cc1CN1CCN(CC(=O)Nc2ccccc2C(=O)NC2CC2)CC1	-7	0	-37*	-5%	-1	1
Cc1cccc(C)c1NC(=O)c1c[nH]c2ccccc12	-11	7	-48*	1%	0	0
COCCNc1sc(S(=O)(=O)c2ccc(C)cc2)nc1S(=O)(=O)c1ccc(C)cc1	-3	-10	-5	-4%	1	5
CC(=O)Nc1cnc(NC(=O)c2cccc(F)c2)cc1C	-3	8	-36*	-9%	0	3
CCN(c1ccccc1)S(=O)(=O)c1ccc2c(c1)CC(C)N2C(=O)C1CC1 (configuration not stated)	-3	0	-32*	-7%	0	17
O=C(c1c(Cl)cccc1Cl)N1CCN(c2ncccn2)CC1	2	3	-5	-7%	0	1
CC(=O)Cc1nsc(NC(=O)c2ccccc2)n1	-4	4	-8	4%	1	2
CCC(C)NC(=O)COC(=O)c1cc([N+](=O)[O-])ccc1Sc1nc(C)cs1 (configuration not stated)	-4	0	-13	-5%	0	1
O=C(CC1C(=O)NCCN1C(=O)c1ccc([N+](=O)[O-])cc1)Nc1ccc(F)cc1 (configuration not stated)	-2	-2	6	-2%	0	3
Cc1nc2nc(NC(=O)CC(C)C)[nH]n2c(=O)c1Cc1ccccc1	2	5	4	-5%	0	-1
O=C(NCCN1C(=O)S/C(=C\c2ccc(F)cc2)C1=O)C1CCN(S(=O)(=O)c2cccs2)CC1	-3	14	-15	0%	0	15
CCNC(=O)COC(=O)C1C(C(=O)OCC)=C(C)NC(C)=C1C(=O)OCC	-2	-4	14	-2%	0	-3
O=C(NCC(O)c1ccccc1)c1ccc(Cl)c(S(=O)(=O)N2CCCC2)c1 (configuration not stated)	-9	-4	-31*	2%	0	14
CCOc1ccc(NC(=O)NC2CC(=O)N(c3ccc(OC)cc3)C2)cc1 (configuration not stated)	0	0	-6	1%	-3	3
S=C(NCc1ccco1)N1CCN(c2ccccc2Cl)CC1	-9	-9	-33*	-1%	0	3
O=C(c1ccc(-c2ccccc2)cc1)N1CCN(C(=O)c2ccco2)CC1	-1	-2	-37*	-2%	1	3

Screening data (PubChem)
